# Source: paper PMC5700166
# Molecular target: GST-Hu-p50 (Homo sapiens, UniProt P19838 7-356)
# Experiment: protein-binding microarray (PBM); PBM: ~300 nM protein, 6 mM HEPES pH 7.8, 80 mM KCl, 0.5 mM EDTA, 0.5 mM EGTA, 6% glycerol, 35 ng/ul poly-dIdC, 1% milk, 1 h, room temperature; Ap Aiptasia and Nv Nematostella (sea anemones) / Co Capsaspora / Aq Amphimedon (sponge) / Dm Drosophila / Hu human; RHD is the Rel homology domain; high values mean tight binding
# Conditions: dsDNA, one strand shown
# GST-Hu-p50, sequence (P19838 7-356): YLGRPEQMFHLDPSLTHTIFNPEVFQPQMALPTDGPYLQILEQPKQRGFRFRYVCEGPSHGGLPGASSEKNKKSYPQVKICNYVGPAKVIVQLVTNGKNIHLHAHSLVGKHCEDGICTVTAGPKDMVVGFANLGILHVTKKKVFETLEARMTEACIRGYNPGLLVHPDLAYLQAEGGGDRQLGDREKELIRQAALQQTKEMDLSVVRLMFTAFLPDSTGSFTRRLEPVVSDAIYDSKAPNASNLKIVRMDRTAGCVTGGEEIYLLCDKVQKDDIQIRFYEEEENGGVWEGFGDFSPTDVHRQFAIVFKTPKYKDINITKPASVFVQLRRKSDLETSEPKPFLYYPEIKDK
row,Sequence,binding signal [z-score]
1,CCGATTAACATCAGGGAATCTTATGATGTTAATCGGGTCTTGATTCGCTTGACGCTGCTG,4.29
2,CCGATTAACATCAGGGGATGTTATGATGTTAATCGGGTCTTGATTCGCTTGACGCTGCTG,5.29
3,CCGATTAACATCAAATAAGTCCCTGATGTTAATCGGGTCTTGATTCGCTTGACGCTGCTG,4.56
